From publication PMC4552634, “A New Set of Chemical Starting Points with Plasmodium falciparum Transmission-Blocking Potential for Antimalarial Drug Discovery” (PLoS ONE, 2015)
Like-named read-outs stand apart in the source and are kept apart here. About 3,200 (25%) of roughly 13,000 compounds showed an effect of 50% or more. Some of the results follow.

System: P. falciparum stage V gametocytes
Parameters: BacTiter-Glo ATP luminescence viability of purified stage V gametocytes in 384-well plates, per cent inhibition versus DMSO
Settings: 48 h, 5 µM, inhibitor

Structure (SMILES) | % Inhibition | % Inhibition (% Inhibition)
CCC[C@@H]([C@@H](CC1CCCCC1)C(=O)N[C@H](C(=O)Nc1nccs1)[C@H](C)O)N(O)C=O [TCMDC-138142] | -26.13% | –
CCNc1cc(C(=O)N[C@@H](Cc2ccccc2)[C@H](O)CNC(C)(C)c2cccc(OC)c2)cc(N2CCCC2=O)c1 [TCMDC-138895] | -11.4% | –
COCCNCc1ccc(-c2ccc(CN(C(=O)NC3CCCCC3)C3CCN(Cc4ccccc4)CC3)cc2)cc1 [TCMDC-140637] | 95.07% | –
CCCCNC(=O)[C@H](CC1CCCCC1)NC(=O)c1ccc(O)c(-c2ccc(OC)cc2)c1 [TCMDC-140803] | 9.095% | –
Cc1cc(NC(=O)NCCN2CCC(NS(=O)(=O)c3ccc(C(F)(F)F)cc3)C2)c2ccccc2n1 (stereo not drawn) [TCMDC-136140] | 44.51% | –
NC(=O)c1cccc(CN2Cc3ccccc3OC3(CCN(Cc4c[nH]c5cnccc45)CC3)C2)c1 [TCMDC-133382] | -16.29% | –
CCCN1CCN(CC(O)CNC(=O)Nc2ccc(Br)cc2)CC1 (stereo not shown) [TCMDC-134638] | 9.49% | –
Clc1cnc2ccc3c(c2c1CCN1CCC(NCc2cc4c(cn2)OCCO4)CC1)OCCO3 [TCMDC-134566] | 24.75% | –
CC(C)NC(=O)Cn1cc(C2CCN(CC3CCN(C(=O)/C=C/c4ccc(Cl)c(Cl)c4)CC3)CC2)c2ccccc21 [TCMDC-134172] | -9.49% | –
O=C(CC1CCCC1)N(Cc1ccc(-c2ccc(CNC3Cc4ccccc4C3)cc2)cc1)CC1CCCCN1 (stereo not shown) [TCMDC-141446] | 118.1% | –
CCCCn1c(=N)c(C(=O)NCc2cccnc2)cc2c(=O)n3cccc(C)c3nc21 [TCMDC-124382] | 12.6% | –
Cc1ccc(-c2noc(=O)n2CC(=O)Nc2ccccc2-c2ccccc2)cc1 [TCMDC-123570] | 15.39% | –
COc1cccc(N(CCCN2C(=O)c3cccc4cccc(c34)C2=O)C(=O)c2ccccc2C)c1 [TCMDC-124157] | 34.34% | –
CCn1c(Sc2ccc(C#N)c([N+](=O)[O-])c2)nnc1-c1cccc(Cl)c1 [TCMDC-135592] | 10.47% | –
Nc1nc2c(ncn2OC[C@H]2COP(=O)(O)CO2)c(=O)[nH]1 [TCMDC-131638] | 1.746% | –
COC(=O)c1ccc(C[C@@H](C)NC[C@H](O)c2cccc(C(F)(F)F)c2)cc1 [TCMDC-131475] | – | 15.4%
COC(=O)c1ccc(CC(C)NCC(O)c2cccc(C(F)(F)F)c2)cc1 (stereo not shown) [TCMDC-131438] | – | 6.787%
COc1ccc(NC(=O)Nc2ccc(Nc3nc(C)cc(N(C)C)n3)cc2)cc1 [TCMDC-124960] | 1.588% | –
CN(C)CCCOc1ccc(-c2nc(-c3ccc4c(c3)CCC4=NO)c(-c3ccncc3)[nH]2)cc1 [TCMDC-140742] | 7.087% | –
Cc1cc(C)cc(CC(=O)N2CCC(n3c(C)nc4ccc(C)cc43)CC2)c1 [TCMDC-124789] | 80.51% | –
COc1cccc2sc(Nc3nc(-c4ccccn4)cs3)nc12 [TCMDC-125543] | 33.34% | –
Nc1ncc(-c2ccccc2)cc1-c1cccc2ncccc12 [TCMDC-133415] | 19.97% | –

Structure (SMILES) | % Inhibition | % Inhibition (% Inhibition)
Clc1ccc2c(NCCNc3ccnc4cc(Cl)ccc34)ccnc2c1 [TCMDC-137882] | 57.8% | –
CCN1CCCC(CNC(=O)/C(=C/C=C/c2cc3cc(Cl)c(Cl)cc3[nH]2)OC)C1 (stereo not shown) [TCMDC-139380] | -27.83% | –
COc1ccc(CCNCc2ccc3c(C)cc(N)nc3c2)cc1 [TCMDC-138096] | 41.14% | –
Cn1nc(-c2cccc(CN[C@@H]3CCc4ccc(O)cc43)c2)c2cnc(NC3CCCC3)nc21 [TCMDC-135032] | -0.5073% | –
Cc1cc(Nc2cccc(C(F)(F)F)c2)nc2ccc(NC(=O)c3ccc(=O)[nH]c3)cc12 [TCMDC-125286] | -51.61% | –
CCCCCCOc1ccc(C(=O)N[C@H]2CCN(CCCCCNC(=O)/C=C/c3ccc(Cl)c(Cl)c3)C2)cc1 [TCMDC-139564] | 40.4% | –
CCCC(=O)Nc1ccc(OCCN(Cc2ccccc2OC(F)(F)F)c2ccc(C(F)(F)F)c(C#N)c2)cc1 [TCMDC-132791] | 22.95% | –
O=C(c1ccccc1)N(Cc1ccccc1-c1ccc(CNCCc2ccccc2)cc1)C1CCN(Cc2ccccc2)CC1 [TCMDC-140531] | 62.45% | –
Nc1nc(N)c2cc(N(Cc3ccccc3)Cc3ccccc3)ccc2n1 [TCMDC-137850] | -9.254% | –
O=c1cc(-c2cccc(C(F)(F)F)c2)nc(Nc2ccc(Cl)c(Cl)c2)[nH]1 [TCMDC-132206] | 43.99% | –
Cc1ccc(-n2[nH]c(C)c(N=Nc3cccc(-c4cccc(NC(=O)OC(C)(C)C)c4)c3O)c2=O)cc1C [TCMDC-141045] | 81.95% | –
Cc1cnc(NCCc2ccc(F)cc2)nc1NCCC(=O)Nc1ccccc1 [TCMDC-134850] | 59.7% | –
O=C(Nc1ccccc1)c1ccc(-c2cc3ccncc3cc2OC2CCNCC2)s1 [TCMDC-134227] | 77.06% | –
Cc1cccc2nc(-c3ccc(-c4cccc(CN5CCN(CC6CCCN(C)C6)CC5)c4)s3)[nH]c12.O=C(O)C(F)(F)F (stereo not drawn) [TCMDC-133909] | 55.65% | –
CCOc1ccc(-c2noc(-c3c[nH]c4ccccc4c3=O)n2)cc1 [TCMDC-125156] | 27.36% | –
Cc1cccc2nc(-c3ccc(-c4ccc(NC(=O)Nc5ccsc5)cc4)s3)[nH]c12 [TCMDC-133209] | -24.83% | –
Cc1cc(NCCC(=O)Nc2ccccc2)nc(NCCc2cccnc2)n1 [TCMDC-134880] | 47.41% | –
CC(C)C[C@H](NC(=O)c1cccc(F)c1)C(=O)N[C@H](/C=N/NC(=O)c1ccccc1)CCc1ccccc1 [TCMDC-135679] | 8.745% | –
Cc1ccc(CN2CCN(c3cc4c(cc3Cl)CCN4C(=O)Cc3ccc(NC(=O)c4ccc(C(F)(F)F)cc4)cc3)CC2)cc1 [TCMDC-139509] | 28.44% | –
C[C@H](NC(=O)c1c(OC2CN(C(c3ccccc3)c3ccccc3)C2)c(-c2ccccc2)nc2ccccc12)C1CCCCC1 [TCMDC-135543] | -26.28% | –
O=c1cc(NCCCNCc2[nH]c3cc(Cl)ccc3c2Cl)[nH]c2ccccc12 [TCMDC-139966] | -23.52% | –
CCc1sc(-c2cc(Cl)ccc2OC)nc1C(=O)NCCN1CCCCC1 [TCMDC-133716] | 70.94% | –

Structure (SMILES) | % Inhibition | % Inhibition (% Inhibition)
CC(C)C(=O)ONC1=NC(C)(C)N(OCCCOc2cc(Cl)c(Cl)cc2Cl)C(NOC(=O)C(C)C)=N1 [TCMDC-131788] | -4.555% | –
CCNc1cc(C)nc(Nc2ccc(NS(=O)(=O)c3ccccc3)cc2)n1 [TCMDC-124954] | -28.24% | –
Oc1cc(Nc2ccnc3cc(-c4ccc(CN5CCCCC5)o4)c(Cl)cc23)c(Cl)cc1F [TCMDC-138470] | 7.124% | –
C=C(C)COc1ccc(-c2n[nH]c(C(F)(F)F)c2-c2ccccc2OC)c(O)c1 [TCMDC-124477] | 8.317% | –
C[C@@H](CC1CCCCC1)NCc1cccc(NS(=O)(=O)c2ccc(O)c(-c3ccno3)c2)c1 [TCMDC-141485] | 41.65% | –
CC(=O)NCCNc1cc(N2CCc3ncnc(Nc4ccc(OCc5c(F)cccc5F)c(Cl)c4)c3C2)ncn1 [TCMDC-135455] | 38.09% | –
Cc1cc(NC(=O)c2cccs2)ccc1OC1CCN(Cc2ccccc2)C1 (stereo not drawn) [TCMDC-133968] | -2.762% | –
Cc1[nH]c(C)c(-c2ccc(-c3ccc4c(c3)OCO4)nc2)c(=O)c1Br [TCMDC-136161] | 79.48% | –
COC(=O)c1ccc2nc(-c3ccc(/C=C/C(=O)NCc4ccc(Cl)c(Cl)c4)cc3)[nH]c2c1 [TCMDC-140447] | 71.15% | –
COc1cc(CCNc2nc(NCc3cccc4ccccc34)nc(N3CCC(N)CC3)n2)ccc1O [TCMDC-133444] | -7.002% | –
O=C(CCN1CCCCC1)Nc1ccc(Nc2nccc(NCC(O)c3ccccc3)n2)cc1 (stereo not drawn) [TCMDC-136464] | -29.58% | –
O=C(c1ccc(-c2ccc(-c3nc4cc(C(F)(F)F)ccc4[nH]3)s2)cc1)N1CCCCC1CN1CCC(O)C1 (stereo not shown) [TCMDC-132342] | -28.43% | –
O=C(Nc1cccc(CN2CCN(Cc3cccc(O)c3)CC2)c1)c1ccc(Cl)c(Cl)c1 [TCMDC-134618] | 76.18% | –
Cc1ccccc1C1CCN(C2CCC(NC(=O)c3ccc(-c4ccccc4F)o3)CC2)CC1 (stereo not drawn) [TCMDC-134110] | 121.1% | –
Cc1cccc2[nH]c(-c3cccc(-c4ccc(NC(=O)COC(C)C)cc4)c3)nc12 [TCMDC-137038] | 26.32% | –
CCCCCCCCCn1c(NCc2cc(Cl)ccc2O)nc2ccccc21 [TCMDC-123817] | -10.34% | –
CCCNCc1ccc(-c2ccc(CN(CCOC)C(=O)[C@H]3CCCO3)cc2)nc1 [TCMDC-141530] | 80.98% | –
COC(=O)c1ccc(C[C@@H](C)NC[C@H](O)c2cccc(C(F)(F)F)c2)cc1 [TCMDC-131458] | – | 35.35%
Nc1ccc2[nH]cc(C3CCN(CC4CCN(C(=O)/C=C/c5ccc(Cl)c(Cl)c5)CC4)CC3)c2n1 [TCMDC-140061] | 100.1% | –
C=C1C(C(=O)OCC)=CN(CC)c2cc(O[C@H]3CCN(C(=O)OC(C)(C)C)C3)ccc21 [TCMDC-135646] | 47.67% | –
